High-throughput results as filed in PubChem.
Hits are enriched below; roughly 15% of the tested compounds scored in any of these assays.
VP16 counter = VP16 counterscreen qHTS for inhibitors of ROR gamma transcriptional activity. 310,000 tested, 3.5% active. Drosophila S2 Gal4-VP16 UAS-luciferase, luminescence, 20 h. AID 2546, 2010. Potency, µM (doses to about 53.6 µM), without a hit: at the top dose activity, negative = inhibition, most hits filed as inhibitors;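 further: Gal4-VP16 expression switched on by copper sulfate through the metallothionein promoter; nearly all actives have a fitted effect of over 50% in size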
DT40 TDP1 CPT = qHTS for Inhibitors of human tyrosyl-DNA phosphodiesterase 1 (TDP1): qHTS in cells in presence of CPT; chicken DT40 Tdp1-/-;hTDP1 cells + 20 nM CPT, ATP luminescence, 48 h; Potency, µM (highest dose often 46.2 µM), for inactives: at the top dose activity change, negative = growth inhibition, most hits filed as inhibitors; 420,000 tested, 12% active; AID 686979, 2013; further: nearly all actives have a fitted effect of over 55% in size
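Cell growth measured by CellTiter-Glo luminescence after a minimum 48 h, 37 C compound exposure with 20 nM CPT in Tdp1-knockout DT40 cells stably expressing hTDP1, seeded 400/well; qHTS titration format.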
RORg inh = qHTS for inhibitors of ROR gamma transcriptional activity; AID 2551, 2010; Drosophila S2 Gal4-RORgamma UAS-luciferase reporter, 20 h; Potency, µM (series often up to 53.6 µM), for the others: at the top dose activity change, negative = inhibition, most hits filed as inhibitors; Nuclear receptor ROR-gamma (Mus musculus), P51450; 310,000 tested, 5.4% active; further: nearly all actives have a fitted effect of over 60% in size
Target sequence (P51450 whole entry, looked up, the tested form may be a part): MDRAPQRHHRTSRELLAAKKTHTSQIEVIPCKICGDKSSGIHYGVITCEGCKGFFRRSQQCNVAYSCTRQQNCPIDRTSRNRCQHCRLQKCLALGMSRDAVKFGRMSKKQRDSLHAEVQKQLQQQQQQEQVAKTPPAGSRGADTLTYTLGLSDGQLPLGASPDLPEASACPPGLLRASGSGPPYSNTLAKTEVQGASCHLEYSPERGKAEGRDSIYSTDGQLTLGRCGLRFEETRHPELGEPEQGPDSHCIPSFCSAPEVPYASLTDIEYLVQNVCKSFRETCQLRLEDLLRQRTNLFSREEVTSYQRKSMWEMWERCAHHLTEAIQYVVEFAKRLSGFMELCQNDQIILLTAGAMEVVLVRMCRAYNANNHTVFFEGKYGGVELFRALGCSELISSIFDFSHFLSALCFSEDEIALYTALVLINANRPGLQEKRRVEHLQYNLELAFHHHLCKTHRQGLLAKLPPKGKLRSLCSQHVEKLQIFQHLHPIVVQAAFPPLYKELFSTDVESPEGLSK
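In this cell-based reporter format, copper sulfate (700 uM final) drives Gal4–ROR gamma fusion expression from a metallothionein promoter in Drosophila Schneider cells; compounds preincubated 1 hr, reporter read after 20 hr at ambient temperature.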
ELG1 repair inh = qHTS screen for small molecules that inhibit ELG1-dependent DNA repair in human embryonic kidney (HEK293T) cells expressing luciferase-tagged ELG1 | HEK293T ELG1-luciferase reporter, luminescence, 16 h; DNA damage induced by 5-fluorouridine | Potency, µM (titrated, usually from 46.1 µM), for the others: at the highest dose activity change, negative = inhibition, actives largely listed as inhibitors | 330,000 tested, 2.3% active; further: nearly all actives have a fitted effect of over 55% in size
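HEK293T cells expressing luciferase-tagged ELG1 (2,000/well) received 5-Fluorouridine plus compound or DMSO for 16 hr at 37 °C. Luciferase was read by ONE-Glo luminescence after 30 min at room temperature.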
TDP1 cell noCPT = qHTS for Inhibitors of human tyrosyl-DNA phosphodiesterase 1 (TDP1): qHTS in cells in absence of CPT; DT40 Tdp1-/- hTDP1 cells, no CPT, ATP luminescence, 48 h; Potency, µM (doses to about 46.2 µM), inactives show at the highest dose activity change, negative = growth inhibition, hits mostly inhibitors; 420,000 tested, 15% active; AID 686978, 2013; further: nearly all actives have a fitted effect of over 55% in size
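A cellular qHTS used chicken DT40 cells lacking endogenous Tdp1 but carrying stably transfected human TDP1. Compounds were applied without camptothecin, and cell growth kinetics were judged by ATP-dependent luminescence after ≥48 hr.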
ALOX12 inh = Primary qHTS assay for inhibitors of human arachidonate 12S-lipoxygenase (ALOX12): Round 2 | purified 12hLO, xylenol orange hydroperoxide absorbance | Potency, µM (series often up to 108 µM), without a hit: top-dose activity change, negative = inhibition, most hits filed as inhibitors | 580,000 tested, 1.1% active | AID 1671190, 2021
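Purified human 12hLO (150 nM final) in 25 mM Hepes, 0.01% Triton X-100, pH 7.0 was preincubated 15 min at room temperature with compound. Then 40 uM arachidonic acid was added, 30 min. Hydroperoxide was read by Fe-XO absorbance ratio 573/405 nm.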
* = called active by the depositor; ? = inconclusive; · = no result shown; [ ] = another dose, or the depositor's remark. The call rests on the fitted dose curve; in most records, active means well fitted curve in the direction sought with a large enough effect; inconclusive means small, poorly fitted or top-dose-only effect, or another doubt; inactive means no such curve, though single readings can be large; an effect the other way counts as inactive or inconclusive. On the % scale 0 is the no-effect control and ±100 the full control effect; potency means the concentration at half of the fitted maximal effect.

SMILES	VP16 counter	DT40 TDP1 CPT	RORg inh	ELG1 repair inh	TDP1 cell noCPT	ALOX12 inh
CCOc1ccc(CNC(=O)c2cc3c(=O)oc4ccc(C)cc4c3s2)cc1	·	?	·	·	?	0%
Cc1cc(NC(=O)N2CCC(Oc3ncccc3C(=O)N(C)C)C2)ccc1Br (configuration not stated)	·	·	·	·	·	32%
COc1ccc(C2C(C#N)=C(N)SC(N)=C2C#N)cc1OC	0%	4%	9%	-15%	-8%	?
COc1cc(OC)cc(C(=O)NCC(=O)NCCN2C(=O)S/C(=C\c3ccccc3Cl)C2=O)c1	·	?	·	-14%	?	3%
Cc1nn(C)c2sc(C(=O)NCCc3ccc(C(=O)O)cc3)cc12	·	·	·	·	·	-24%
COC(=O)[C@@]1(Sc2ccc(C)cc2)CC(=O)N[C@@H]1c1ccc(C(F)(F)F)cc1	·	15µM*	·	·	21µM*	-78%
CCNC(=S)N/N=C/c1cccc(C)c1	0.89µM*	?	0.89µM*	?	?	?
Cc1cc(OCCCCn2ccnc2)cc(C)c1Cl	-24%	18µM*	13µM*	5%	21µM*	-4%
CC(SCc1ccccc1)C(=O)NN=C1CCN(C)CC1 (configuration not stated)	24%[0.365 µM]	-25%	7.1µM*	1%	-11%	5%[57.4 µM]
O=C(O)c1ccccc1SCc1ccccc1Cl	·	·	·	·	·	-21%
Cc1nn(C2CCS(=O)(=O)C2)c(Cl)c1/C=C/C(=O)OCC(=O)c1cc(C)n(-c2ccc(F)cc2)c1C (configuration not stated)	2%	21µM*	44%	13µM*	16µM*	-9%
O=C(N[C@H](C1CCNCC1)C1CC(O)C1)c1cccc(=O)[nH]1 (some centres not stated)	·	·	·	·	·	0%
Cc1ccccc1N1CCN(c2ncnc3scc(-c4cccs4)c23)CC1	-2%	13µM*	-24%	-26%	9.2µM*	0%
O=C(Nc1cccnc1)c1ccc(C(=O)Nc2cccnc2)cc1	4%	-11%	7%	0%	?	-1%
CCc1c(-c2ccc(OC)c(OC)c2)ncn1CCc1ccccc1OC	·	·	·	·	·	-13%
CCCCCn1c(CCCNC(=O)CC)nc2ccccc21	-6%	21µM*	?	-16%	16µM*	13%
O=S1(=O)CC/C(=N\O)c2ccccc21	-21%	-16%	?	11%	-1%	?
Cc1cccc(NNC(=S)Nc2c(C)cccc2C)c1	3.2µM*	?	4µM*	-14%	?	?
COc1ccc(N2CCN(C(=O)c3ccc(Cn4nc(C)c([N+](=O)[O-])c4C)o3)CC2)cc1	·	?	·	?	13µM*	479%
Cc1ccccc1N/N=C/c1c(C)nc2ccccn12	-6%	?	10µM*	2%	?	?
Cc1cc(CC(C)C)n(-c2nc3ccccc3c(=O)n2OCC(N)=O)n1	5.6µM*	?	2.2µM*	?	?	12%
CCN(CC)C(=S)SCc1ccc(C(=O)O)cc1	·	·	·	·	·	-18%
COc1ccc(-c2cc(-c3c(O)c(OC)c4occc4c3OC)[nH]n2)cc1OC	8.9µM*	?	7.9µM*	26µM*	21µM*	-20%[57.4 µM]
COC(=O)c1ccncc1C(=O)Nc1ccc(Oc2ncc(C(F)(F)F)cc2Cl)cc1	2%	2%	-13%	9%	-17%	-12%
CCOC(=O)c1sc(NC(=O)C2c3ccccc3Oc3ccccc32)c(C#N)c1C	·	12µM*	·	·	16µM*	?
SMILES	VP16 counter	DT40 TDP1 CPT	RORg inh	ELG1 repair inh	TDP1 cell noCPT	ALOX12 inh
O=[N+]([O-])c1cc2oc3c(c2c(C=NCc2ccncc2)c1O)CCCC3	?	?	13µM*	7%	?	·
COc1ccc(N2CCN(C(=O)c3c(C)oc4ncnc(N5CCCCC5)c34)CC2)cc1	·	?	·	·	15µM*	?
CCNC(=S)Nc1cccc(C(F)(F)F)c1	·	·	·	·	·	-6%
Oc1ccc(N=Nc2ccc3ccccc3c2)cc1	?	-1%	6.3µM*	?	-19%	?
COc1ccc(C(=O)N2CCN(c3ccc(NC(=O)c4cccs4)cc3)CC2)cc1	-8%	?	35%	12µM*	?	64%
Brc1ccc(-c2nc3ccc(Br)cn3c2Cc2ccccc2)cc1	·	?	·	·	21µM*	?
COc1ccc(CNC(=O)c2sc(=O)n(Cc3cc(Cl)ccc3OC)c2C)cc1	·	?	·	·	16µM*	14%
Cc1cccc(-n2ncc3c(N4CCC(C)CC4)ncnc32)c1	?	?	-36%	?	?	-24%
Cn1c(NC(=O)C[n+]2cc(-c3ccc(Cl)cc3)n3c2CCC3)cc(=O)n(C)c1=O	-3%	-26%	14%	2%	?	-15%
O=C(Nc1ccc(OC(F)F)cc1)c1ncc(Cl)c(Cl)c1Cl	-15%	18%	5µM*	-2%	0%	13%
Cc1cccc(Oc2cc([N+](=O)[O-])cc3c2C(=O)Nc2ccccc2O3)c1	-17%	?	?	4%	13µM*	?
O=S(=O)(NCC1CCCO1)c1ccc(-c2ccc(S(=O)(=O)NCC3CCCO3)cc2)cc1 (configuration not stated)	5.6µM*	0.65µM*	4.5µM*	-8%	1.8µM*	-14%
CCOc1ccc(C(=O)N2CC(c3nnc(C(C)C)o3)C3(CCOCC3)C2)cc1 (configuration not stated)	·	·	·	·	·	69%
COC1CN(c2cccc(F)c2)C12CCN(S(=O)(=O)Cc1ccccc1F)CC2 (configuration not stated)	·	·	·	·	·	31%
N#Cc1cc2c(nc1SCc1nc3ccccc3[nH]1)CCC2	11µM*	·	10µM*	?	·	·
Cc1cc(C)n(CCC(=O)N/N=C/c2ccc(O)cc2)n1	0%	-14%	5%	5%	-12%	2%
CCC(Sc1nc2nccnc2c(=O)n1Cc1ccc(F)cc1)C(=O)NC1CCCCC1 (configuration not stated)	·	21µM*	·	·	?	-4%
O=C(NCCNC(=O)c1ccco1)c1ccco1	7%	8%	16µM*	-2%	3%	-23%
COc1ccccc1CCNC(=O)CCc1c(C)c2cc3c(C)c(C)oc3cc2oc1=O	·	18µM*	·	·	16µM*	-14%
Cc1ccc(C(=O)N(C)C)cc1NC(=O)CC1CC2CCC1C2 (configuration not stated)	·	·	·	·	·	-30%
